Common to all, as to details: Compound concentration 20.0 uM, Protein concentration 2.0 uM, Result type QC Liability
In assay [1] the target is Tyrosine-protein kinase ABL1 (Homo sapiens) (UniProt P00519).
For assay [2], the target named is Cyclin-dependent kinase 2 (Homo sapiens) (UniProt P24941).
In assay [3] the target is Casein kinase I isoform delta (Homo sapiens) (UniProt P48730).
For assay [4], the target named is Glycogen synthase kinase-3 beta (Homo sapiens) (UniProt P49841).
In assay [5] the target is Mitogen-activated protein kinase 1 (Homo sapiens) (UniProt P28482).
Sequence of Mitogen-activated protein kinase 1 (Homo sapiens) (P28482 whole entry): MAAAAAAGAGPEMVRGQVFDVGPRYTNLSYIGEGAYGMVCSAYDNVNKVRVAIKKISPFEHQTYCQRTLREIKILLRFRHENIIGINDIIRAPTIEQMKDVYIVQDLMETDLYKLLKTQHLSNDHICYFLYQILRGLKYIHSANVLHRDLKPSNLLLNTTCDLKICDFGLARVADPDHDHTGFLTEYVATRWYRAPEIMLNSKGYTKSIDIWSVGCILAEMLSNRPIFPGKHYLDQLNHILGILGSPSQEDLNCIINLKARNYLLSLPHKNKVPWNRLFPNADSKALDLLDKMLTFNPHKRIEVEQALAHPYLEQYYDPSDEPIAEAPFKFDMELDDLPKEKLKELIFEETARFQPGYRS
Assay [6] deals with T1, Aurora kinase A (Homo sapiens) (UniProt O14965).
T1 sequence (whole entry): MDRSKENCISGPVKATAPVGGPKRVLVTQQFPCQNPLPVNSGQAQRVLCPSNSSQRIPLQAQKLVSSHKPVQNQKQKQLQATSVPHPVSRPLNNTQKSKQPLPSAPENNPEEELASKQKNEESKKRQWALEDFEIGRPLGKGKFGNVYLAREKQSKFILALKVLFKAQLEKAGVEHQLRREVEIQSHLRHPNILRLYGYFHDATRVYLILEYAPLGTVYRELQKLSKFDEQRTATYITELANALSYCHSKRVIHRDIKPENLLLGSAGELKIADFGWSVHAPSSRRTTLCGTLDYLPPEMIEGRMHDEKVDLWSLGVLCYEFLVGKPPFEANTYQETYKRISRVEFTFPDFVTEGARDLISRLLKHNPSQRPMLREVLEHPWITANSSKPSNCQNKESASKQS

Experimental findings from ChEMBL document CHEMBL5308504, “Tm Shift (DSF) assay results for EUbOPEN Chemogenomics Library” (2023) are described below.

Several values for one entry are separate records, joined by “and”; a condition that tells them apart may be missing. Identical values can stand only once.

Sequence of Glycogen synthase kinase-3 beta (Homo sapiens) (P49841 whole entry, looked up): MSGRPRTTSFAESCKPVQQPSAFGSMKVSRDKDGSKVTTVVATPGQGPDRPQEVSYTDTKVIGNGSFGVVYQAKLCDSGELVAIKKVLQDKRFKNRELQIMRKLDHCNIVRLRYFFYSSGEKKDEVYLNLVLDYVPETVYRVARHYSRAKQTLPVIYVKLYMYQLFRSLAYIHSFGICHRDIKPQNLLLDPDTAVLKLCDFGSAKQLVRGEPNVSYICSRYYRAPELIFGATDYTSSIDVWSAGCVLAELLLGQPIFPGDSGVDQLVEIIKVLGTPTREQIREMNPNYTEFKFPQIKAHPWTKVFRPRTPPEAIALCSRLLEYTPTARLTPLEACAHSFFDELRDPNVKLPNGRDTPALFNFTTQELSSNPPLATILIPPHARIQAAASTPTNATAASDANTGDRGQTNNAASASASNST
Sequence of Casein kinase I isoform delta (Homo sapiens) (P48730 whole entry, looked up, canonical isoform): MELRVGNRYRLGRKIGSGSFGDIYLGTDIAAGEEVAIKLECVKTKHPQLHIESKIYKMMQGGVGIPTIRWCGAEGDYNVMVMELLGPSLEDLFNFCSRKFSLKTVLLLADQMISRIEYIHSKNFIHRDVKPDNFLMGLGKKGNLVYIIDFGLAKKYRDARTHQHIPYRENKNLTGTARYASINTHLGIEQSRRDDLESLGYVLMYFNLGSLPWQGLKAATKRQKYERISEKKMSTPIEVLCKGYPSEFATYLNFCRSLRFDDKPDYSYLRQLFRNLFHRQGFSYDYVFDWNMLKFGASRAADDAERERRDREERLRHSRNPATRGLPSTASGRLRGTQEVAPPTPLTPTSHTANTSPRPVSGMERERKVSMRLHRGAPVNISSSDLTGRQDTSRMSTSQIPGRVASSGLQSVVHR
Sequence of Tyrosine-protein kinase ABL1 (Homo sapiens) (P00519 whole entry): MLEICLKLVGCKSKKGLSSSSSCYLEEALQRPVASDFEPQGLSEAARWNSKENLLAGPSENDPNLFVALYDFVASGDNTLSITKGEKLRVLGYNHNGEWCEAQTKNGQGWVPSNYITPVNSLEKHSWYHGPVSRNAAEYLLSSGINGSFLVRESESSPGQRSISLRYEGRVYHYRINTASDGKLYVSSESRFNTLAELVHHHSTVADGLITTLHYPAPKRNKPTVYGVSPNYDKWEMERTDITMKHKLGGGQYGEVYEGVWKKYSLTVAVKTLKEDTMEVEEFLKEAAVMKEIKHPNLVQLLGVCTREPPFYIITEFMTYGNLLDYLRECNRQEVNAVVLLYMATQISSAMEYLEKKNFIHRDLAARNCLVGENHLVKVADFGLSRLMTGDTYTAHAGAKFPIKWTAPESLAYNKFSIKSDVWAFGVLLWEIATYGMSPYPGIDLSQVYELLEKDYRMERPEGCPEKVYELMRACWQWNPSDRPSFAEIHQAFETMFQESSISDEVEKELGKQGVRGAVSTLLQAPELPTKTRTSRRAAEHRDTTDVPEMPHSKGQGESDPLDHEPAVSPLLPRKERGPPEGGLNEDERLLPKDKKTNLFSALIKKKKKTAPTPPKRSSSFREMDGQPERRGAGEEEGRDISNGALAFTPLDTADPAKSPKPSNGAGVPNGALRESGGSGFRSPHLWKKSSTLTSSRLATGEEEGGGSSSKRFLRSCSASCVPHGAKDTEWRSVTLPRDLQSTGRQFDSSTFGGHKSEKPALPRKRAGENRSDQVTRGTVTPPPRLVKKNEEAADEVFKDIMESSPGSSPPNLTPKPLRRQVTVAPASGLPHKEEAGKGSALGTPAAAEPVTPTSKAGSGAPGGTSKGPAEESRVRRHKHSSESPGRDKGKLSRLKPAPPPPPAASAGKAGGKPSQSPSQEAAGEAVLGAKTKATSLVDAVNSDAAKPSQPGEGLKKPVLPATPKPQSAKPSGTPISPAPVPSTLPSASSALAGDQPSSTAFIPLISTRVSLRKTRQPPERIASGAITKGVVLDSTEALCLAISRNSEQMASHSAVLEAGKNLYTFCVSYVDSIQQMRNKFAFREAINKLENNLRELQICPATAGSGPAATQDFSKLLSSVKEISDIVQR

In the case of `CC(C)C(=O)N1CCC(c2cn(C)c3ncc(NC(=O)c4cccc(C#N)c4)c(C(F)(F)F)c23)CC1`, the ΔTm in assay [1] is -0.05 °C; in assay [2], 0.71 °C; in assay [3] it was 0.74 °C; in assay [4] it was -0.4 °C; in assay [5] it was 0.36 °C; in assay [6], -0.71 °C.
In the case of `CC(=O)c1ccc2c(c1)/C(=C(/Nc1cccc(C#N)c1)c1ccc3c(c1)OCCO3)C(=O)N2`, the ΔTm came out at 6.24 °C in assay [1]; 5.79 °C in assay [2]; 1.02 °C in assay [3]; 12 °C in assay [4]; 0.75 °C in assay [5]; 4.32 °C in assay [6].
With `CC1(C)C(=O)N([C@H]2CCc3c(O)cccc32)c2nc(Nc3cccc(CN4CCCC4)c3)ncc21`, the ΔTm worked out at 6.13 °C in assay [2]; 2.09 °C in assay [3]; 6.72 °C in assay [4]; 5.19 °C in assay [5]; 12.8 °C in assay [6].
In the case of `COCCNC1CCC(Nc2cc(-c3csc(NCC4(C#N)CCOCC4)n3)c(Cl)cn2)CC1` (stereo not given), the ΔTm in assay [1] is 0.32 °C; in assay [2] it was 1.7 °C; in assay [3], 2.18 °C; in assay [4] it was 6.51 °C; in assay [5], 0.43 °C; in assay [6] it was 1.44 °C.
For `CCC(=O)N[C@@H]1CC[C@H](C(=O)N(C)c2ccc(-c3nc4ccccc4o3)cc2)C1`, the shift in melting temperature (ΔTm) in assay [1] was 0.73 °C; in assay [2], 0.64 °C; in assay [3], 0.6 °C; in assay [4] it was -0.1 °C; in assay [5], 0.12 °C; in assay [6] it was 0.03 °C.
Regarding `O=C(NC1CCNCC1)c1n[nH]cc1NC(=O)c1c(Cl)cccc1Cl`, the ΔTm was 0.36 °C in assay [1]; 0.04 °C in assay [3]; 11.4 °C in assay [4]; -0.04 °C in assay [5]; -1.05 °C in assay [6].
The corresponding values for `COc1ccc(F)c(F)c1C(=O)c1cnc(NC2CCN(S(C)(=O)=O)CC2)nc1N` are 0.33 °C, 0.3 °C, 7.07 °C, 0.27 °C and 0.02 °C.
For the compound `O=C(Nc1cc2cc[nH]c(=O)c2cc1Cl)[C@H]1CNC[C@@H]1c1cccnc1`, the shift in melting temperature (ΔTm) in assay [1] was 0.03 °C; in assay [2], 0.53 °C; in assay [3], 0.29 °C; in assay [4] it was -0.6 °C; in assay [5], 0.49 °C; in assay [6] it was -0.12 °C.
Consider `COc1ccc(COc2ccc(Cc3cnc(N)nc3N)cc2OC)cc1`, for which the thermal shift (ΔTm) in assay [1] was -0.19 °C; in assay [3], -0.66 °C; in assay [4] it was -0.98 °C; in assay [5], 0.25 °C; in assay [6], -0.26 °C.
With `CC(C)C(=O)N[C@@H]1CCN(C(=O)Nc2nc3c(s2)-c2nc(-c4ccccc4Cl)ncc2CC3)C1`, the ΔTm is 2.72 °C in assay [1]; 0.75 °C in assay [2]; 2.85 °C in assay [3]; 0.38 °C in assay [4]; 0.99 °C in assay [5]; 2.98 °C in assay [6].
Consider `Cc1cc2c(ncn2C2(C)CN(C(=O)c3ccn(CC4CCN([C@H]5C=CCCCC5)CC4)c3)C2)c(N)n1`, for which the shift in melting temperature (ΔTm) is 0.14 °C in assay [1]; 1.09 °C in assay [2]; -0.14 °C in assay [3]; -0.26 °C in assay [4]; 0.62 °C in assay [5]; -1 °C in assay [6].
Turning to `COc1cc2ncnc(Nc3ccc(F)c(Cl)c3)c2cc1OCCN(C)C[C@H](C)O`, the ΔTm in assay [1] was 2.95 °C; in assay [2], 0.34 °C; in assay [3] it was 1.99 °C; in assay [4], -0.21 °C; in assay [5] it was 0.43 °C; in assay [6] it was 0.41 °C.
On to `CN[C@@H](C)C(=O)N[C@H](C(=O)N1CCC[C@H]1C(=O)N[C@@H]1CCCc2ccccc21)C1CCCCC1`, for which the ΔTm was 0.2 °C in assay [1]; 0.07 °C in assay [2]; 1.13 °C in assay [3]; -0.99 °C in assay [4]; 0.48 °C in assay [5]; -0.97 °C in assay [6].
As to `CN[C@@H]1CC[C@@H](c2ccc(Cl)c(Cl)c2)c2ccccc21`, the ΔTm in assay [1] is -0.02 °C; in assay [2], 0.01 °C; in assay [3] it was 0.01 °C; in assay [4], -0.7 °C; in assay [5], 0 °C; in assay [6], -0.47 °C.
Turning to `O=C1NC(=NCc2cccs2)SC1=Cc1ccc2ncccc2c1`, the ΔTm in assay [1] is 2.9 °C; in assay [3], 0.75 °C; in assay [4], 3.78 °C; in assay [5] it was 0.66 °C; in assay [6] it was -0.94 °C.
With `Cc1ncsc1-c1ccc(CNC(=O)[C@@H]2C[C@@H](O)CN2C(=O)[C@@H](NC(=O)C2(F)CC2)C(C)(C)C)c(OCCOc2ccc(CN3CCN(c4cc(-c5ccccc5O)nnc4N)CC3)cc2)c1`, the ΔTm in assay [1] was 0.25 °C; in assay [2] it was 4.72 °C; in assay [3], 2.6 °C; in assay [4], 9.47 °C; in assay [5] it was -1.54 °C; in assay [6] it was 3.64 °C.
Regarding `COc1cc2ncnc(Nc3cccc(O)c3)c2cc1OC`, the ΔTm in assay [1] is 8.2 °C; in assay [3], 2.54 °C; in assay [4], 3.7 °C; in assay [5], 0.61 °C; in assay [6] it was 2.79 °C.
On to `CC(C)c1nc2c(c3c1[C@H](c1ccc(C(F)(F)F)cc1)OC31CCOCC1)[C@H](O)CC(C)(C)C2`, for which the ΔTm in assay [1] is -0.1 °C; in assay [2], -0.68 °C; in assay [3] it was -0.53 °C; in assay [4], -1.62 °C; in assay [5] it was -0.14 °C; in assay [6], -0.26 °C.
Regarding `CC[C@@H]1C(=O)N(C)c2cnc(Nc3ccc(C(=O)NC4CCN(C)CC4)cc3OC)nc2N1C1CCCC1`, the ΔTm in assay [1] was 1.51 °C; in assay [2], 0.58 °C; in assay [4], 0.02 °C; in assay [5], 0.15 °C; in assay [6], -0.18 °C.
`CCn1ccc(Nc2ncc3c(n2)-c2c(nn(C)c2-c2ccc(-c4cnn(C)c4)cc2Cl)CC3)n1`: the shift in melting temperature (ΔTm) in assay [1] was 3.73 °C; in assay [2], 5.04 °C; in assay [3], 2.25 °C; in assay [4] it was 5.78 °C; in assay [5] it was 0.81 °C; in assay [6], 6.95 °C.
Consider `CN1CCCN(C(=O)c2cccc(-c3ccc(/C=C4/C(=O)Nc5ccc(Cl)cc54)o3)c2)CC1`, for which the ΔTm in assay [1] was 1.94 °C; in assay [2], 2.38 °C; in assay [3] it was 2.04 °C; in assay [4] it was 5.85 °C; in assay [5] it was -0.12 °C; in assay [6], 1.88 °C.
With `COc1cc(-c2cc3ncccc3c(O[C@H](C)[C@H]3CNC(=O)C3)n2)cc(OC)c1OC`, the ΔTm in assay [1] is 3.69 °C and 3.1 °C; in assay [2], 0.94 °C; in assay [3], 3.55 °C and 2.97 °C; in assay [4] it was -0.33 °C and -0.99 °C; in assay [5] it was 1.84 °C and 1.51 °C; in assay [6], 9.58 °C and 8.08 °C.
Regarding `Cc1cc(Cn2c(N3CC4(CNC4)C3)nc3c(N4CCN(C)CC4)cc(Cl)cc32)cc(C)c1F`, the ΔTm turned out to be 0.24 °C in assay [1]; 0.83 °C in assay [2]; 0.19 °C in assay [3]; 0.34 °C in assay [4]; 0.58 °C in assay [5]; 0.07 °C in assay [6].
Take `CN(CCCCCCC1=C(c2cc(F)cc(F)c2)CCCc2cc(O)ccc21)CCCCS(=O)(=O)CCCC(F)(F)F`: the ΔTm in assay [1] was -0.9 °C; in assay [2], -0.47 °C; in assay [3] it was 0.28 °C; in assay [4] it was 0 °C; in assay [5], -9.1 °C; in assay [6], 0.84 °C.
Turning to `CCN1CCN(Cc2ccc(Nc3ncc(F)c(-c4cc(F)c5nc(C)n(C(C)C)c5c4)n3)nc2)CC1`, the ΔTm in assay [1] is 3.44 °C; in assay [3] it was 4.97 °C; in assay [4], 11.1 °C; in assay [5], 1.41 °C; in assay [6], 3.81 °C.
In the case of `Cc1cc2c(-c3ccco3)cnc(N[C@@H]3CCN(C)C[C@H]3C(=O)NC3CCCCC3)c2[nH]c1=O`, the ΔTm in assay [1] is 0.07 °C; in assay [2], 0.91 °C; in assay [3] it was -0.09 °C; in assay [4] it was -0.51 °C; in assay [5], 0.54 °C; in assay [6], 0.79 °C.
For the compound `C[C@@H]1COCCN1c1cc(=O)n2c(n1)N(Cc1cncc(Cl)c1)[C@H](C(F)(F)F)CC2`, the ΔTm in assay [1] was 0.53 °C; in assay [2], 0.54 °C; in assay [3], 0.16 °C; in assay [4], 0.4 °C; in assay [5], 0.34 °C; in assay [6], -0.23 °C.
Consider `CN(C)C(=O)Cn1cc(-c2ccc(-c3nnc4ccccn34)cc2)cn1`, for which the ΔTm in assay [1] is -0.4 °C; in assay [2], 0.44 °C; in assay [3], 0.44 °C; in assay [4] it was -0.7 °C; in assay [5], 0.27 °C; in assay [6], -0.04 °C.
On to `NS(=O)(=O)c1ccc(Nc2nc(OCC3CCCCC3)c3nc[nH]c3n2)cc1`, for which the thermal shift (ΔTm) in assay [1] was found to be 5.71 °C; in assay [3] it was 0.51 °C; in assay [4], 5.83 °C; in assay [5], 2.65 °C; in assay [6], 7.68 °C.
